One assay concerns the target Albumin (Bos taurus) (UniProt P02769). Nature of the assay: bovine serum albumin binders on microarray, profiling panel, artefact control for SMM control protein annotation, biochemical, small-molecule microarray, Alexa647 label, 635/667 nm fluorescence (AID 1118).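 Further: score merges 667 nm emission intensity and signal-to-noise per printed compound spot.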 The following applies: BSA-A647 binding, fluorescence 635 nm, higher = more signal.
Assay [1] in a line: small-molecule microarray binders of probe aXIP, primary screen, biochemical, NeuroSMM set, 635/667 nm fluorescence (AID 1119).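 Further: probe is the protein aXip251-270 applied at 1 µg/mL to compound-printed slides; binding of probe to printed compounds measured as 667 nm fluorescence plus signal to noise.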 The following applies: higher = more signal, called active from +8 up or from −8 down.
Assay [2] can be described thus: small-molecule binders of probe aNOTCH3, primary screen, biochemical, small-molecule microarray, 635/667 nm fluorescence (AID 1120).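 Further: probe is a biotin-tagged antibody raised against NOTCH3 rather than NOTCH3 protein; score merges spot fluorescence near 667 nm with spot signal to noise.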 The conditions noted are these: higher = more signal.
The nature of assay [3]: small-molecule binders of probe aNOTCH2, primary screen, biochemical, small-molecule microarray, 635/667 nm fluorescence (AID 1121).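 Further: score merges feature fluorescence read at 667 nm with its signal to noise.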 The conditions noted are these: higher = more signal.
For assay [4], the target named is Carbonic anhydrase 2 (Homo sapiens) (UniProt P00918). Nature of the assay: CAII small-molecule binders, profiling panel, biochemical, small-molecule microarray, Alexa647-labelled CAII (AID 1122). The following applies: CAII-A647 binding fluorescence, higher = more signal.
Assay [5] is described as follows: COS7 lysate on small-molecule microarray, probe aHis, 635 nm (AID 1123).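 Further: z-score combines 667nm fluorescence intensity with signal-to-noise per printed compound spot.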 The conditions noted are these: COS7 cell lysate, fluorescence, higher = more signal.
Assay [6] can be described thus: compound binding in COS7 lysate, probe aLAP1, primary screen, cell lysate, small-molecule microarray (AID 1124).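 Further: lysate comes from COS7 cells expressing LAP1 and is applied at 0.3 µg/mL; score merges spot fluorescence near 667 nm with signal-to-noise over triplicate slides.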 The conditions noted are these: probe aLAP1, fluorescence, higher = more signal.
A further assay has as its system Sam68 (KHDRBS1). Put plainly: Sam68 small-molecule binders, primary screen, biochemical, small-molecule microarray, 635 nm fluorescence (AID 1125).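 Further: score merges 667 nm channel intensity with signal to noise over triplicate slides.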 The conditions noted are these: small-molecule microarray binding, higher = more signal.
The test system of assay [7] is Chordin-like protein 2 (CHRDL2). Nature of the assay: CHRDL2 small-molecule binders, primary screen, biochemical, small-molecule microarray, 635 nm fluorescence (AID 1126).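 Further: printed compound slides probed with Chrdl2 protein at 4 µg/mL for 1 h at 4 C; score merges 667 nm emission intensity with signal to noise over three replicate slides.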 The conditions noted are these: small-molecule microarray binding, fluorescence 635 nm; higher = more signal.
The target in assay [8] is Concanavalin-A (Canavalia ensiformis) (UniProt P02866). Nature of the assay: ConA small-molecule binders, primary screen, artefact control for SMM control protein annotation, biochemical, small-molecule microarray, Alexa647 label, 635 nm (AID 1127).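 Further: z combines 667 nm emission intensity with signal-to-noise across three replicate slides.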 The following applies: ConA-A647 binding fluorescence, higher = more signal.
The nature of assay [9]: anti-His antibody binders, primary screen, artefact control for SMM control protein annotation, biochemical, small-molecule microarray, 635 nm fluorescence (AID 1128).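 Further: score merges feature fluorescence with signal-to-noise for each printed compound spot.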 The conditions noted are these: anti-His Alexa647 antibody binding, higher = more signal.
The test system of assay [10] is Human papillomavirus type 1a E7 protein (residues 1-88). Nature of the assay: HPV1a E7 small-molecule binders, primary screen, biochemical, small-molecule microarray, residues 1-88, 635 nm (AID 1129). The conditions noted are these: small-molecule microarray binding, fluorescence 635 nm; higher = more signal.
For assay [11], the target named is Focal adhesion kinase 1 (Homo sapiens) (UniProt Q05397). Put plainly: small-molecule microarray binders of FAK, primary screen, biochemical, 635/667 nm fluorescence, BSA, DTT (AID 1130).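 Further: composite of spot emission at 667 nm and signal to noise over triplicate slides.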 The following applies: PTK2 binding, 635 nm fluorescence, higher = more signal.
In assay [12] the test system is Fibrinogen (Alexa647-labelled). Nature of the assay: fibrinogen binders on compound microarrays, profiling panel, artefact control for SMM control-protein annotation, biochemical, small-molecule microarray, 635/667 nm fluorescence (AID 1131).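 Further: z-score merges 667 nm fluorescence with per-spot signal-to-noise over triplicate slides.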 The following applies: fibrinogen-A647 binding fluorescence, higher = more signal.
Assay [13] has as its target Follistatin (Homo sapiens) (UniProt P19883). Nature of the assay: follistatin binders on small-molecule microarrays, primary screen, biochemical, small-molecule microarray, 635/667 nm fluorescence (AID 1132). The following applies: FST binding, 635 nm fluorescence, higher = more signal.
Assay [14] addresses Fibroblast growth factor 2 (Homo sapiens) (UniProt P09038). Nature of the assay: FGF2 binders on small-molecule microarrays, primary screen, biochemical, small-molecule microarray, 635/667 nm fluorescence (AID 1133). The conditions noted are these: small-molecule microarray binding, FGF2, fluorescence 635/667; higher = more signal.
A short description of assay [15]: mitochondrial membrane potential change in A549 cells, profiling panel, cell-based, JC-1 fluorescence, basal, 24 h, 100 nL (AID 1138).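 Further: A549 lung adenocarcinoma cells under basal conditions with no added stimulus; test concentration not given here.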 The conditions noted are these: higher = more signal.
Another assay concerns Lefty1. Nature of the assay: Lefty1 binders on small-molecule microarrays, primary screen, biochemical, small-molecule microarray, 635/667 nm fluorescence (AID 1139). The following applies: small-molecule microarray binding, fluorescence 635/667; higher = more signal.
The subject of assay [16] is wheat germ agglutinin (Triticum aestivum), Alexa647-labelled. Put plainly: wheat germ agglutinin binders on compound microarrays, profiling panel, artefact control for SMM control-protein annotation, biochemical, small-molecule microarray, 635/667 nm fluorescence (AID 1140).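 Further: score merges 667 nm feature emission with signal to noise over triplicate slides.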 The following applies: WGA-A647 binding, 635 nm fluorescence, higher = more signal.
The target of assay [17] is Luciferin 4-monooxygenase (Photinus pyralis) (UniProt P08659). Nature of the assay: firefly luciferase enzyme inhibitors, primary screen, biochemical, luminescence, purified enzyme, 2006 set (AID 1141).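 Further: cell-free assay with purified firefly luciferase at 100 ng per well in PBS; test concentration not given here.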 The following applies: SteadyGlo luminescence, 30 min, higher = more signal, called active from +8 up or from −8 down.

SMILES strings stand for the structures. Active and inactive are the calls of the source.

Follistatin (Homo sapiens), sequence (P19883 whole entry, looked up): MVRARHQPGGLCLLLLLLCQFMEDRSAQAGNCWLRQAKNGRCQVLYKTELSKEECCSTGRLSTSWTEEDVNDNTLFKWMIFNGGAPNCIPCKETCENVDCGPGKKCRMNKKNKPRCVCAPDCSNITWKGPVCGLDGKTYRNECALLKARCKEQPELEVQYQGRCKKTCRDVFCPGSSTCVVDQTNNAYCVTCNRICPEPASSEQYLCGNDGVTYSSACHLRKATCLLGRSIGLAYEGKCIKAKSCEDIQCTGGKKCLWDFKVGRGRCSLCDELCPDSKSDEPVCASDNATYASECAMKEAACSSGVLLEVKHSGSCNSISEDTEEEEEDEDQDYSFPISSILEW
Albumin (Bos taurus), sequence (P02769 whole entry, looked up): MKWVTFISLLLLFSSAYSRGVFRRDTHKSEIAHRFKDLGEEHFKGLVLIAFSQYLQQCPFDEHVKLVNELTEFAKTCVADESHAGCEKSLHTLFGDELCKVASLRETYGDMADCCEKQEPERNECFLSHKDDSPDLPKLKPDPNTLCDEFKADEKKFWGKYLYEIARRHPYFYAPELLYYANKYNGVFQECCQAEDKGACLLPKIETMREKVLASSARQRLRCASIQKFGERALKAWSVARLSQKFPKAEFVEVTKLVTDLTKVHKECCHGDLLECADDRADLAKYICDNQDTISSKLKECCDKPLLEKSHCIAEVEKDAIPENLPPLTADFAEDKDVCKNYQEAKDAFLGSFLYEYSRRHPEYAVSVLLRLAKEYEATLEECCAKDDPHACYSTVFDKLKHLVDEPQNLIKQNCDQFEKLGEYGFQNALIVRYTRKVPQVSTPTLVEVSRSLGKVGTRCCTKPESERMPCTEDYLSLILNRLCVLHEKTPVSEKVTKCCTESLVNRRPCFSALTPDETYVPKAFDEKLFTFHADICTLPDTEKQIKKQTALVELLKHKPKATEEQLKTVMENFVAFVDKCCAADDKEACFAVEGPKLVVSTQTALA
Concanavalin-A (Canavalia ensiformis), sequence (P02866 whole entry, looked up): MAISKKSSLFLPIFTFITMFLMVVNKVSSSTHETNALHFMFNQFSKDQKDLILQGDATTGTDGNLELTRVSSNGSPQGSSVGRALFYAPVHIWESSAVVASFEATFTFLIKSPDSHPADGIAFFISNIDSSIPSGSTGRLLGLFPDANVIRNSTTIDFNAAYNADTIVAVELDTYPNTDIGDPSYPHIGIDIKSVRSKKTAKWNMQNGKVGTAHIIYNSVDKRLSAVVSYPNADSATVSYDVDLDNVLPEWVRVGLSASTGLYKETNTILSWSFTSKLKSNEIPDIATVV
Focal adhesion kinase 1 (Homo sapiens), sequence (Q05397 whole entry, looked up): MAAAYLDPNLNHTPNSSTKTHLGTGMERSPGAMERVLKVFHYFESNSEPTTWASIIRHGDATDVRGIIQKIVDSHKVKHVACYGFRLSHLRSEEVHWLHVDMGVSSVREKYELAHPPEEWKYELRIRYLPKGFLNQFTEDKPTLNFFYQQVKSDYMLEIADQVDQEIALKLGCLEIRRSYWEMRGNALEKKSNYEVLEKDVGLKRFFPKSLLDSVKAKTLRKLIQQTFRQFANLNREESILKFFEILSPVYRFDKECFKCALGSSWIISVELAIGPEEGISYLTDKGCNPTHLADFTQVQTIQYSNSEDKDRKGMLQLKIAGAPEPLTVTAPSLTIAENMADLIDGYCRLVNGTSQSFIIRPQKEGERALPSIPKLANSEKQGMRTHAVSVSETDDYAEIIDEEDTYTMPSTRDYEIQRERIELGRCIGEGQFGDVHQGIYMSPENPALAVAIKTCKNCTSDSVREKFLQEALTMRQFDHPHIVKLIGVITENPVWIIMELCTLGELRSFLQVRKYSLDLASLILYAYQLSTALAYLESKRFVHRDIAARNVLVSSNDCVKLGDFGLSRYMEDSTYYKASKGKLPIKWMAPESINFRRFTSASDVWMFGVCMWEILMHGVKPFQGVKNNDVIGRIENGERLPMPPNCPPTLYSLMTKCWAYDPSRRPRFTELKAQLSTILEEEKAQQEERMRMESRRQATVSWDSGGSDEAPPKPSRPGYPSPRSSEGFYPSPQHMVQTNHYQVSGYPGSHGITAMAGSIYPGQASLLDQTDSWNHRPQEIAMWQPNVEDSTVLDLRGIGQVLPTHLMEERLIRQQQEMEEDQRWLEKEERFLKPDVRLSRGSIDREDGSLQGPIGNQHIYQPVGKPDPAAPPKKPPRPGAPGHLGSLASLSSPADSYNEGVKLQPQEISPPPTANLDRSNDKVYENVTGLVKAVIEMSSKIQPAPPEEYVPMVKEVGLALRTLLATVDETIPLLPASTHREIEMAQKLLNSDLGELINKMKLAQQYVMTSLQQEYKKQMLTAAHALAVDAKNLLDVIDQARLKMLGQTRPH
Fibroblast growth factor 2 (Homo sapiens), sequence (P09038 whole entry, looked up): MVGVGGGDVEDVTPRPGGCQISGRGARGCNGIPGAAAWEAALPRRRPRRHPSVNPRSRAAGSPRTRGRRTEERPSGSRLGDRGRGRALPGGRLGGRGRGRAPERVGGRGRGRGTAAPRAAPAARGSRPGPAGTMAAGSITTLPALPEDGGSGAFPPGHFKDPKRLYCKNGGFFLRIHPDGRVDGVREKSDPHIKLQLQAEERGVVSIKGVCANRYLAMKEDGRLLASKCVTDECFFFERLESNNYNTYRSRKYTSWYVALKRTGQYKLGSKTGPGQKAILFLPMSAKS
Luciferin 4-monooxygenase (Photinus pyralis), sequence (P08659 whole entry, looked up): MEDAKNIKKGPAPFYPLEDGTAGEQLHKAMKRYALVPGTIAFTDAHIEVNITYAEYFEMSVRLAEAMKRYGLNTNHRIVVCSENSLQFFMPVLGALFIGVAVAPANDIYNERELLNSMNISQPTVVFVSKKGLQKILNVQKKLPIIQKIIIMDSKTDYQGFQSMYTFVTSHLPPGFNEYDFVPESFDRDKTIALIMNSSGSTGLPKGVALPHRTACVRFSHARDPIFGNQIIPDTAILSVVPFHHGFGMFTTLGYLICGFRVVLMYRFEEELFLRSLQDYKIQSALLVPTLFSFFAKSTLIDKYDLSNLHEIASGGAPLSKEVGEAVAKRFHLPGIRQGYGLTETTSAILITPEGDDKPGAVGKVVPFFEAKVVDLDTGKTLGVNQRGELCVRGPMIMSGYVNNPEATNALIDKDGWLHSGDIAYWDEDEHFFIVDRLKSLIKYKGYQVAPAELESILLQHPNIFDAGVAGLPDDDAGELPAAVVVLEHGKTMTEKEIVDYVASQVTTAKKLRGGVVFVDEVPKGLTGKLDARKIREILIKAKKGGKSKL

Consider `CC(=O)OC[C@H]1O[C@H](CC=NOC(C)CN2CCCc3nc(C)c(C)cc32)C=C[C@@H]1OC(C)=O` (stereo not given in full), for which the composite z-score was -0.0846 with Albumin (Bos taurus); 0.0591 in assay [2]; 0.0032 in assay [3]; 0.0124 in assay [4]; 0.0855 in assay [5]; 0.53 in assay [6]. In addition, the composite z-score in the assay on Sam68 (KHDRBS1) was 1.2; in [7] it was 1.15; in assay [8] it was -0.152; in assay [9] it was 1.42; in [10], 0.507; in assay [11] it was 0.246. Besides, the composite z-score in assay [12] is 0.145; in assay [13], 0.803; in [14] it was 0.684; in the assay with Lefty1, 0.947; in assay [16], -0.0862. The composite Z-score in [1] is 1.01 (inactive). The results for the z-score in [15] and in assay [17] were -0.221 and 0.767 (inactive), respectively.

For the compound `CCN1C(=O)[C@H]2[C@H]3[C@H](O)[C@H](O)CC(=NNC(=O)OCc4ccccc4)[C@H]3CC[C@H]2C1=O`, the composite z-score with Albumin (Bos taurus) is 0.185; in [2] it was 0.0145; in [3] it was -0.129; in assay [4] it was -0.0576; in [5], 0.0949; in [6] it was -0.198. Further, the composite z-score is -0.813 in the assay on Sam68 (KHDRBS1); -0.0255 in [7]; 0.514 in [8]; 0.0371 in assay [9]; -0.601 in assay [10]; -0.117 in assay [11]. Besides, the composite z-score in assay [12] is 0.0307; in assay [13], -0.238; in [14], 0.215; with Lefty1 it was 0.235; in assay [16], 0.136. The composite Z-score in [1] was -0.431 (inactive). Moreover, the values for the z-score in assay [15] and in [17] were -0.538 and 0.69 (inactive), respectively.

For the compound `COC(=O)[C@@H]1CC[C@H](C)[C@@H](c2ccc(C)cc2)N1C(=O)c1ccc(C=NOC[C@@H](O)[C@H]2O[C@@H]3OC(C)(C)O[C@@H]3[C@H]2O)cc1`, the composite z-score in the assay with Albumin (Bos taurus) is 0.333; in assay [2], -0.0014; in assay [3], -0.128; in [4], 0.368; in [5], 0.424; in assay [6], 0.228. In addition, the composite z-score in the assay with Sam68 (KHDRBS1) was found to be 1.02; in [7], 0.402; in assay [8], 0.736; in assay [9] it was 0.266; in assay [10], 1.03; in [11], 0.158. For the same compound, the composite z-score in assay [12] is 0.953; in assay [13] it was 0.49; in [14], 0.63; in the assay on Lefty1, 0.367; in assay [16], 0.506. Besides, in assay [1], the composite Z-score is -0.187 (inactive). Further, the z-score was -1.78 in assay [15] and -0.297 (inactive) in [17].

As to `COC(=O)[C@H](C)NC(=O)CCC1CC(OC(=O)NCc2ccc3c(c2)OCO3)CC2(CCCC(COC(=O)NCc3ccccc3)O2)O1` (stereo not given in full), the composite z-score is -0.372 with Albumin (Bos taurus); -0.0072 in [2]; -0.156 in assay [3]; 0.192 in assay [4]; 0.849 in assay [5]; -0.0296 in assay [6]. Also, the composite z-score is 1.26 in the assay on Sam68 (KHDRBS1); 0.133 in [7]; 0.829 in assay [8]; 0.554 in assay [9]; 0.938 in assay [10]; -0.0996 in assay [11]. The composite z-score turned out to be 0.332 in [12]; 0.653 in assay [13]; 0.718 in assay [14]; 0.827 in the assay on Lefty1; 0.0082 in [16]. Also, the composite Z-score in [1] is 0.264 (inactive). The results for the z-score in assay [15] and in assay [17] were 1.05 and 0.464 (inactive), respectively.

On to `COC(OC)[C@@H](C)[C@H](OC)[C@@H](C)[C@H](OC)c1ccccc1`, for which the composite z-score in the assay with Albumin (Bos taurus) was -0.355; in assay [2], -0.0647; in assay [3] it was -0.15; in [4], -0.552; in assay [5] it was -0.729; in assay [6], -0.266. Besides, the composite z-score was -1.16 in the assay on Sam68 (KHDRBS1); 0.473 in assay [7]; -0.18 in assay [8]; -0.504 in assay [9]; 0.104 in assay [10]; -0.043 in [11]. For the same compound, the composite z-score was -0.353 in assay [12]; 0.144 in [13]; 0.142 in assay [14]; 0.253 in the assay on Lefty1; -0.0965 in [16]. Moreover, the composite Z-score in assay [1] was 0.273 (inactive). Further, the z-score is 2.15 in [15] and -1.67 (inactive) in [17].

Source of the values: PubChem BioAssay.
